Screening results: PubChem BioAssay, National Center for Advancing Translational Sciences (NCATS)
HT1080 IDH1KD tx = HT-1080 IDH1 knockdown cell toxicity (counter line); 360,000 compounds, 2% hits; Potency, µM (titrated, usually from 46.1 µM), inactives show at the top dose activity, negative = toxicity, actives largely listed as cytotoxic; HT-1080 IDH1 knockdown viability, ATP luminescence, 48 h;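 note: 0% = DMSO wells and -100% = cell-free medium wells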
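HT-1080-IDH1KD cells (IDH1 knocked down), 750/well in RPMI with 5% FBS, treated with compound 48 h at 37 degrees C. Viability by CellTiter-Glo luminescence, normalised to DMSO and no-cell wells; concentration-response curves classed.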
KB-3-1 cytotox = KB-3-1 parental cell cytotoxicity; Potency, µM (highest dose often 46.1 µM), actives largely listed as cytotoxic; 400,000 compounds, 1.4% hits; KB-3-1 viability, CellTiter-Glo ATP luminescence, 72 h; note: nearly all actives have a fitted effect of over 60% in size
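Multi-concentration cytotoxicity screen in KB-3-1 cells grown in DMEM lacking phenol red with 10% FBS. After 72 h at 37 °C with compound, ATP-dependent luminescence was recorded.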
HT1080-NT tox = kills 2HG-producing HT-1080-NT fibrosarcoma cells. HT-1080-NT fibrosarcoma viability, CellTiter-Glo ATP luminescence, 48 h. 360,000 compounds, 1.6% hits. Potency, µM (doses to about 46.1 µM), for the others: at the highest dose activity, negative = less viability, hits mostly cytotoxic. AID 686970;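 note: NT is the 2HG producing partner of a matched IDH1 knockdown line; 0% = DMSO-treated cells and -100% = media-only wells without cells; nearly all actives have a fitted effect of over 55% in size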
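Toxicity toward the 2HG-producing NT line was scored as %Activity, normalised to DMSO and no-cell wells, from CellTiter-Glo luminescence after 48 hours' treatment.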
DT40 TDP1 CPT = growth inhibition of DT40 Tdp1-/-;hTDP1 cells with camptothecin (screen for TDP1 inhibitors); chicken DT40 Tdp1-/-;hTDP1 cells + 20 nM CPT, ATP luminescence, 48 h; Potency, µM (titrated, usually from 46.2 µM), for inactives: at the highest dose activity change, negative = growth inhibition, actives largely listed as inhibitors; 420,000 compounds, 12% hits; AID 686979; note: nearly all actives have a fitted effect of over 55% in size
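Chicken DT40 Tdp1-/- cells complemented with human TDP1, 400 cells/well, exposed to compounds plus 20 nM camptothecin for at least 48 h at 37 C; viability read as ATP content by CellTiter-Glo luminescence.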
TDP1 cell noCPT = qHTS for Inhibitors of human tyrosyl-DNA phosphodiesterase 1 (TDP1): qHTS in cells in absence of CPT. DT40 Tdp1-/- hTDP1 cells, no CPT, ATP luminescence, 48 h. 420,000 compounds, 15% hits. Potency, µM (titrated, usually from 46.2 µM), without a hit: at the highest dose activity change, negative = growth inhibition, actives largely listed as inhibitors; note: nearly all actives have a fitted effect of over 55% in size
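Luminescent ATP content (CellTiter-Glo) served as the growth readout. Knockout chicken DT40 cells expressing human TDP1 were exposed to compounds without camptothecin for a minimum 48 hr at 37 °C.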
KB-V1 MDR tox = kills drug-selected multidrug resistant KB-V1 cells. 400,000 compounds, 3.4% hits. KB-V1 MDR cells viability, CellTiter-Glo, 72 h. Potency, µM (highest dose often 46.1 µM), usual class: cytotoxic. AID 1347076; note: nearly all actives have a fitted effect of over 60% in size
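KB-V1 cells (P-gp-expressing MDR subline of KB-3-1) in phenol-red-free DMEM with 10% FBS were exposed to library compounds over a concentration series for 72 h at 37 degrees C. Viability read by CellTiter-Glo luminescence; concentration-effect curves fitted after normalization.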
Numbers without * were called inactive; i = inactive; ? = inconclusive; . = no result given; [ ] = another dose, or the depositor's remark. Sampled rows, rich in hits. Any-hit rate of the full collection: about 19%. Calls come from the whole dose curve; as a rule, active = well fitted curve in the direction sought with a large enough effect; inconclusive = small, poorly fitted or top-dose-only effect, or another doubt; inactive = no such curve, though single readings can be large; an effect the other way counts as inactive or inconclusive. Unless noted, % is set by controls: 0 for no effect and ±100 for the full control effect; potency is the fitted concentration of half-maximal effect.

SMILES	HT1080 IDH1KD tx	KB-3-1 cytotox	HT1080-NT tox	DT40 TDP1 CPT	TDP1 cell noCPT	KB-V1 MDR tox
COc1ccc(OCC(=O)Nc2cccc(-c3nc4ccccc4s3)c2C)cc1	.	i	.	?	?	i
Cc1ccc(C)c2c1NC(C(=O)O)C1CC=CC21 (centres undefined)	.	i	.	?	?	?
COc1ccc2c(c1)c(=O)c(C(=O)c1ccccc1)cn2Cc1ccccc1	-1%	i	-2%	-7%	-14%	i
Cc1c(C(=O)NCc2ccccn2)sc2nc(-c3ccccc3)cn12	?	9.2µM*	?	?	?	i
O=C(Cn1cnc2sc(-c3ccccc3)cc2c1=O)NCc1ccccc1	6.3µM*	7.3µM*	7.9µM*	3.7µM*	5.2µM*	i
CN(C)/N=C/c1ccc(/C=N/NC(N)=S)o1	7%	i	4%	-7%	-28%	i
O=[N+]([O-])c1cccc(S(=O)(=O)Nc2ccc(S(=O)(=O)N3CCCC3)cc2)c1	-1%	.	2%	-27%	-20%	.
COc1ccc(N2CCN(C(=O)Nc3ccccc3C)CC2)cc1	15%	i	10%	-7%	4%	i
COc1ccc(Cl)cc1C1CC(=O)Nc2cc3c(cc21)OCCO3 (centres undefined)	.	.	.	0.65µM*	0.37µM*	.
COc1cc([N+](=O)[O-])cc(/C=N/NC(=O)c2cc(-c3ccccc3)nc3ccccc23)c1O	?	?	?	21µM*	23µM*	?
CCOc1ccc(OCCCC(=O)Nc2nc3ccccc3[nH]2)cc1	8%	i	5%	14%	1%	i
CCN1C(=O)CC2(C[N+]3(C)CCC2CC3)C1=O (centres undefined)	14%	i	18%	-5%	12%	i
Cc1cc(C)n(-c2nc3cc(Cl)ccc3nc2Nc2ccc(C)c(F)c2)n1	.	i	.	-4%	19%	i
O=c1[nH]c(=S)c2ncn(-c3ccccc3)c2[nH]1	21%	i	?	-11%	-17%	?
CCOc1ccc(NC(=O)c2sc3nc4c(cc3c2N)CCCCCC4)cc1	.	.	.	8.2µM*	?	.
CSCCC(NC(=O)c1ccccc1)C(=O)N1CC=C(c2ccccc2)CC1 (centres undefined)	10%	?	0%	?	?	?
COc1ccccc1N(C)S(=O)(=O)c1ccc(C(=O)Nc2nc(C)c(C(C)=O)s2)cc1	-7%	i	-4%	?	?	i
CCN(CC)S(=O)(=O)c1cccc(NC(=O)/C=C/c2cccc([N+](=O)[O-])c2)c1	-19%	?	-14%	?	29µM*	i
COc1ccc(C(=O)N2CCCC(C)(C(=O)NS(=O)(=O)C3CC3)C2)c(OC)c1 (centres undefined)	1%	i	21%	2.1µM*	3.7µM*	i
CSc1ccccc1NC(=O)CN(C)C(=O)COc1cccc2cccnc12	-2%	i	2%	5.2µM*	3.3µM*	i
CC(=O)Nc1cc(-c2ccccc2F)cn2c(-c3ccccc3)cnc12	-16%	i	-17%	16µM*	?	i
FC(F)(F)c1cccc(-c2nnc(-c3ccccc3)c(N3CCOCC3)n2)c1	-28%	i	-21%[9.24 µM]	18µM*	16µM*	i
O=C(CCC(=O)c1cccs1)Nc1ncccc1O	0%	i	5%	16%	7%	i
C[C@H](CO)N1C[C@H](C)[C@@H](CN(C)Cc2ccc3c(c2)OCO3)Oc2c(NC(=O)Cc3ccccc3)cccc2C1=O	?	?	?	23µM*	21µM*	i
Cc1ccc(OCC(=O)N/N=C\c2cccs2)c([N+](=O)[O-])c1	8%	i	4%	-2%	-3%	i
SMILES	HT1080 IDH1KD tx	KB-3-1 cytotox	HT1080-NT tox	DT40 TDP1 CPT	TDP1 cell noCPT	KB-V1 MDR tox
CCOC(=O)c1ccccc1NC1c2ccccc2C(=O)N1C1CCN(C(=O)OCC)CC1 (centres undefined)	3%	i	2%	?	16µM*	i
CC1CCC2(CC1)NC(=O)N(CC(=O)Nc1cccc(S(=O)(=O)N(C)c3ccccc3)c1)C2=O (centres undefined)	-12%	i	-4%	18µM*	29µM*	i
CC(C)c1ccc(NC(=O)[C@H](Cc2c[nH]c3ccccc23)NC(=O)[C@@H]2Cc3ccccc3CN2)cc1	-18%	?	-14%	?	?	i
CNc1ccc(Br)cc(C(=O)/C=C/c2ccc(Cl)cc2Cl)c1=O	21µM*	?	?	4.6µM*	18µM*	?
CCc1ccc(CNC(=O)CSc2c3c(nc4ccc(Cl)cc24)CCCC3)cc1	.	.	.	-23%	?	.
Cc1ccc(-c2nn3c(=O)cc(CN4CCN(C(=O)Nc5cc(Cl)ccc5C)CC4)nc3s2)cc1	.	i	.	?	-2%	i
COc1cc(OC)c2nc(-c3cc4c(c(OC)c3)OCCN(C(=O)C(C)c3n[nH]c(=O)c5ccccc35)C4)cc(C)c2c1 (centres undefined)	.	.	.	18%[9.04 µM]	-15%	.
COc1ccc(/C=C/C(=O)Oc2ccc(/C=N/NC(=O)c3ccncc3)cc2)cc1	-3%	i	-3%	-7%	-2%	i
O=C(COC(=O)CC1CC2CCC1C2)Nc1ccccc1[N+](=O)[O-] (centres undefined)	14%	i	0%	12%	-19%	i
COc1cc2c(cc1OC)C(C(=O)c1ccc(OC)c(OC)c1O)=NCC2	.	.	.	-14%[9.04 µM]	-24%[9.04 µM]	.
O=C(NC1CCCC(C(F)(F)F)C1)c1ccc([N+](=O)[O-])o1 (centres undefined)	?	?	?	?	18µM*	?
